Compound activity as filed in PubChem.
Only some compounds are listed: those with a hit (about 4% of all), similar ones and a draw of the others.
CF NFkB block: inhibitors of cystic fibrosis induced NF-kB. inhibition, % at 5 µM. KKLEB NF-kB-GFP reporter, PAF-induced, GFP fluorescence overnight. 360,000 tested, 0.86% active;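 active = at least 50% inhibition at 5 µM, scaled per plate between neutral and stimulator controls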;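 also: PAF is a Pseudomonas aeruginosa culture filtrate used as stimulus; plate controls were PAF-stimulated DMSO wells for no effect and unstimulated DMSO wells for full effect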
HIF-2a block: HIF-2a inhibition | 786-0 RCC cells HIF-2a reporter, luciferase luminescence, overnight | inhibition, % at 18.8 µM | 360,000 tested, 0.72% active | AID 624352;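 active = inhibition of the luminescence signal of 40% or more relative to plate controls, in a single-dose primary screen at 18.75 µM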
Peg3 prom inh: inhibitors of Peg3 promoter | 360,000 tested, 1.7% active | AID 588405 | HeLa PEG-Prom luciferase reporter, luminescence, overnight | inhibition, % at 20 µM;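 active = inhibition of at least 50% at 20 µM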
TROY signal inh: TROY signaling inhibition. Q293 LMP1-TROYcd NF-kB luciferase reporter, 4 h. inhibition, % at 10 µM. 360,000 tested, 0.98% active;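 active = compounds whose plate-normalised and pattern-corrected inhibition of the luciferase reporter signal at the single screening dose is 50% or more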
KKLEB tox: CF airway cell cytotoxicity counter-screen; KKLEB CF airway cells viability, ATPlite luminescence, overnight; stronger effect = lower value; cells stimulated with P. aeruginosa culture filtrate; activity change (cytotoxicity), % at 5 µM; 360,000 tested, 0.36% active; AID 602141;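 active = corrected activity change at or below -50% at 5 µM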
TWEAK Fn14 block: inhibitors of TWEAK-Fn14 interaction signaling; TWEAK-stimulated Fn14 reporter cells, luciferase luminescence, 8 h; inhibition, % at 10 µM; 360,000 tested, 2% active; in the data active = inhibition above about 50%
The depositor's hits bear a star.

Results for CC(C)c1cccc(C(C)C)c1NC(=O)OC1CCCCC1 ?
CF NFkB block: 16; HIF-2a block: 17; Peg3 prom inh: 13; TROY signal inh: 58*; KKLEB tox: -8; TWEAK Fn14 block: -2

Results for COc1ccccc1OS(=O)(=O)c1ccc(NC(C)=O)cc1 ?
CF NFkB block: -8; HIF-2a block: 3; Peg3 prom inh: 2; TROY signal inh: 18; KKLEB tox: 17; TWEAK Fn14 block: 29

How did Cc1cccc(C)c1N1C(=O)c2ccccc2NC(=O)C1C(=O)NCC(C)C (stereo not given) do in these assays?
HIF-2a block: 6

How did Cc1cc(C(C)(C)C)cc(S(=O)(=O)NCCO)c1C do in these assays?
CF NFkB block: 8; HIF-2a block: 14; Peg3 prom inh: 18; KKLEB tox: 4; TWEAK Fn14 block: 85*

How did CC(C)c1ccc(NC(=O)C(c2ccc3c(c2)OCO3)N2CCCCC2)cc1 (stereo not given) do in these assays?
CF NFkB block: 5; HIF-2a block: -48; Peg3 prom inh: 5; TROY signal inh: -22; KKLEB tox: 1; TWEAK Fn14 block: 7

How did O=[N+]([O-])c1cc(S(=O)(=O)Nc2cccc(C(F)(F)F)c2)ccc1-n1nnc2ccccc21 do in these assays?
CF NFkB block: 23; HIF-2a block: 9; Peg3 prom inh: 38; TROY signal inh: 58*; KKLEB tox: -2; TWEAK Fn14 block: 14

What do the screens show for `CC(C)c1nnc(NC(=O)CCS(=O)(=O)c2nc(-c3cccs3)cc(C(F)(F)F)n2)s1`?
CF NFkB block: 95*; HIF-2a block: 1; Peg3 prom inh: 107*; TROY signal inh: 50*; KKLEB tox: -13; TWEAK Fn14 block: 62*

How did COc1cc2[nH]c(C(=O)Nc3ccc4c(c3)OCCO4)cc2c(OC)c1OC do in these assays?
CF NFkB block: -9; HIF-2a block: -43; Peg3 prom inh: -69; TROY signal inh: 56*; KKLEB tox: -1; TWEAK Fn14 block: 71*

Results for CCNC(=O)C1CCCN(C(=O)c2cnc3ccccc3n2)CC1 (stereo not given) ?
CF NFkB block: -19; HIF-2a block: 8; Peg3 prom inh: -2; TROY signal inh: -8; KKLEB tox: 6; TWEAK Fn14 block: 6

Results for CC1CCN(CCNC(=O)c2ccc3c(=O)n(Cc4ccc(Cl)cc4)c(=S)[nH]c3c2)CC1 ?
CF NFkB block: -5; HIF-2a block: 30; Peg3 prom inh: 95*; TROY signal inh: -36; KKLEB tox: -12; TWEAK Fn14 block: -33

What do the screens show for `Cc1cn([C@H]2C[C@H](O)[C@@H](CCC(=O)NCCc3ccc4ccccc4c3)O2)c(=O)[nH]c1=O`?
CF NFkB block: -17; HIF-2a block: 8; Peg3 prom inh: 13; TROY signal inh: -2; KKLEB tox: -7; TWEAK Fn14 block: 13

Results for CCc1ccc(/C=C2\SC(=S)N(CCC(=O)Nc3cc(C)on3)C2=O)cc1 ?
CF NFkB block: -5; HIF-2a block: 82*; Peg3 prom inh: -1; TROY signal inh: 53*; KKLEB tox: 0; TWEAK Fn14 block: 70*

What do the screens show for `CCCc1ccc(OC(=O)c2ccc(O)cc2Cl)cc1`?
CF NFkB block: 13; HIF-2a block: -268; Peg3 prom inh: -200; TROY signal inh: 58*; KKLEB tox: -5; TWEAK Fn14 block: 40

Results for O=C(CN1CCC(C(=O)c2ccc(Cl)cc2)CC1)NC1CCCC1 ?
CF NFkB block: 2; HIF-2a block: 7; Peg3 prom inh: 40; TROY signal inh: 21; KKLEB tox: -4; TWEAK Fn14 block: 14

What do the screens show for `OC(c1cc(C(F)(F)F)nc2c(Cl)cc(Cl)cc12)C1CCCCN1` (stereo not given)?
CF NFkB block: 6; HIF-2a block: 3; Peg3 prom inh: 109*; TROY signal inh: -19; KKLEB tox: -4; TWEAK Fn14 block: 19

What do the screens show for `COCc1ccc(CN2CCC(n3nccc3NC(=O)CCOc3ccccc3)CC2)o1`?
CF NFkB block: 9; HIF-2a block: 9; Peg3 prom inh: 17; TROY signal inh: -8; KKLEB tox: -8; TWEAK Fn14 block: -18
